Binding signal data for 42 sequences are collected here from article PMC7819943, “Rice protein-binding microarrays: a tool to detect cis-acting elements near promoter regions in rice”.

Over roughly 39,000 sequences, “fluorescence intensity (a.u.)” has its median near 4,300; the highest 2% begin near 39,000. For the sample, the highest values were picked, then their nearest neighbours and some sequences at random.

The target in this test is T1, OsSMF1 (Oryza sativa, UniProt Q6ZLB0 1-436).
T1 sequence: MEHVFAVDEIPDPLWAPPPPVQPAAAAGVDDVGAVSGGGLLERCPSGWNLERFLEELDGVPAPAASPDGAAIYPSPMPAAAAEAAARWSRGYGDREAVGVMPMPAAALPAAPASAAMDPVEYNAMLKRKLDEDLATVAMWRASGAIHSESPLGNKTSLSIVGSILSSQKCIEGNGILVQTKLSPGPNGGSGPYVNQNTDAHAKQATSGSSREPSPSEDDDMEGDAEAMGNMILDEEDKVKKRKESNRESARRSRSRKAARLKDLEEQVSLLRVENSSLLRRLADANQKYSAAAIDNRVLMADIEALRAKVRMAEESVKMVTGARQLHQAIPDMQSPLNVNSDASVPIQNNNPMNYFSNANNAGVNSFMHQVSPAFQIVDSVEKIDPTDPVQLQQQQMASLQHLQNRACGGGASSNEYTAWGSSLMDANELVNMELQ
Description: protein-binding microarray (RPBM); PBS, 2% BSA, 51.3 ng/ul salmon testes DNA, 50 uM zinc acetate, 200 nM TF, 25 C, 1 h; high values mean tight binding. The note with it: protein: recombinant; tags: N-terminal polyhistidine and DsRed monomer fusion (pET32a); chain copies: 2; label: CyDye5-dUTP incorporated in the synthesized complementary strand; 3' TTTTT single-stranded linker to array surface; dsDNA, one strand shown. The procedure, abridged: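 The binding signal is fluorescence intensity per feature, in arbitrary units, read on an Axon 4000B scanner. Polyhistidine- and DsRed-tagged transcription factors (N-terminal fusions) from E. coli BL21-CodonPlus were purified on Ni–NTA and applied at 200 nM for 1 h at 25 °C to a double-stranded, BSA-blocked custom Agilent array in buffer with 50 µM zinc acetate.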
Turning to “TACTTCTTCTAAATGCTATAGCCAGGGAATGCAAACGAGACGGAGTCACCTAGTGCAG”, the binding signal was 42000 fluorescence intensity (a.u.). The value for “GGCCGGAGGGCGGCCTCGGTGGCGTGGAGTTGGCAGCGGGCGGAGTCACCTAGTGCAG” was 3770 fluorescence intensity (a.u.). Turning to “ACCACTGTTTGTGGAGTGTGTGCACACACCACCTCCGATGCGGAGTCACCTAGTGCAG”, the binding signal was 3810 fluorescence intensity (a.u.).

Regarding “CCGTTACATTGTTCCAATTTTAATTAAACTTCCAATTTTACGGAGTCACCTAGTGCAG”, the binding signal was 30600 fluorescence intensity (a.u.). As for “CAACACCCGTCCGCCAGAGAAGACCATCGTGACGCCACTCCGGAGTCACCTAGTGCAG”, the binding signal is 4880 fluorescence intensity (a.u.). The result for “CCACTGGACCATAACTGGGCCCAGCACACAGAAACAAATCCGGAGTCACCTAGTGCAG” reads 44700 fluorescence intensity (a.u.); that for “CGGCGGCTTCTTGTTGGTGACGCCGCACGGCATGGTTGATCGGAGTCACCTAGTGCAG”, 5370 fluorescence intensity (a.u.); that for “ACCGATGCCATCATCCACGTCATCGTCCACGTGTCACCCACGGAGTCACCTAGTGCAG”, 45100 fluorescence intensity (a.u.).

As to “TTGCATCAGGCCCTCTTCAATGATTTAAACAAACAATGGACGGAGTCACCTAGTGCAG”, the binding signal was 52300 fluorescence intensity (a.u.). The result for “GGCTCCGTCTTATCCTAACAACGCCAAGGGGCCACGTATGCGGAGTCACCTAGTGCAG” reads 7210 fluorescence intensity (a.u.); that for “TGTAGTGTTACAGTATGCCACGTCATCATGCTACGCTATTCGGAGTCACCTAGTGCAG”, 43900 fluorescence intensity (a.u.).

On to “TTTAGCTCTCGTCGATGTGGTGTTTGTTGGGTTTTCCCTTCGGAGTCACCTAGTGCAG”, for which the binding signal was 3670 fluorescence intensity (a.u.).

For “AGTTCCTAATATTTCTCAATGTATATATGTACTCATTCCTCGGAGTCACCTAGTGCAG”, the binding signal is 3800 fluorescence intensity (a.u.). As for “CGACTGAAGACTTGGACACGGTCAGTCTTTCTGCCGTGTTCGGAGTCACCTAGTGCAG”, the binding signal is 5080 fluorescence intensity (a.u.).

On to “CCCTTCCTTCCTTCCTTTGCATCATCATCATCAACCCAATCGGAGTCACCTAGTGCAG”, for which the binding signal was 4440 fluorescence intensity (a.u.). In the case of “TGCAGATGGTGCTGTGAAAGCTCTTGAACAGCAGGAAGGTCGGAGTCACCTAGTGCAG”, the binding signal was 43400 fluorescence intensity (a.u.). The result for “GATCTGTCACTGTATGGAATGATGCAAAGCTGCTGCTGATCGGAGTCACCTAGTGCAG” reads 32000 fluorescence intensity (a.u.); that for “CTTTGGCTTTTAGCCATAGACTTTGATCCATGAGTTAGAACGGAGTCACCTAGTGCAG”, 40900 fluorescence intensity (a.u.). The value for “GCCGGTCGAACCGCCCGAACACCTACGGTCAGACCGCTGCCGGAGTCACCTAGTGCAG” was 3360 fluorescence intensity (a.u.); that for “CTCTCTCTCTCTCTCTCTCTCTCTCTTGCCATTTAAAAGACGGAGTCACCTAGTGCAG” was 4760 fluorescence intensity (a.u.). The value for “GCTAGCTAAGAGCGAGCTTCATTAACATACGAGACAGAGACGGAGTCACCTAGTGCAG” was 4530 fluorescence intensity (a.u.); that for “GGCGGCAGCGACGGCGGAGGCGAGGGAGGGGAGGCGGCGGCGGAGTCACCTAGTGCAG” was 3930 fluorescence intensity (a.u.); that for “CAAACTTCTAACCTTTTCATCACATCAAAACTTTTCTATACGGAGTCACCTAGTGCAG” was 63600 fluorescence intensity (a.u.). For “CCCTTCGTCGACACGCACCCCTGACCTCATATTTTCGCTTCGGAGTCACCTAGTGCAG”, the binding signal was 5650 fluorescence intensity (a.u.).

As to “ATGCCATGCCAACGCACTATGCCTGGTATCCTTAGCCATCCGGAGTCACCTAGTGCAG”, the binding signal is 4060 fluorescence intensity (a.u.). Consider “TAGTTGTGACACGTAGAAGTTGAATTTTAACTTTTATGTTCGGAGTCACCTAGTGCAG”, for which the binding signal was 4370 fluorescence intensity (a.u.). The result for “ATGGGGTGGATGCGTCAGAATTTACATAGGCACGGAACGTCGGAGTCACCTAGTGCAG” reads 5800 fluorescence intensity (a.u.); that for “TACCAGTGTCACGCAGTGACGCAATGGATCATGCTATCCACGGAGTCACCTAGTGCAG”, 4450 fluorescence intensity (a.u.); that for “CTTGGCCCAGAAACAACACACACACTCAAATCTGGATCCACGGAGTCACCTAGTGCAG”, 3790 fluorescence intensity (a.u.). The result for “CTATGGCTCATGAGCCAAAATTCAAAAGGCTAACGTTGGCCGGAGTCACCTAGTGCAG” reads 43400 fluorescence intensity (a.u.). Turning to “TTGAGCAGCCTCCCTTCCCCGGCGAGCAGCCCCGCCGCCGCGGAGTCACCTAGTGCAG”, the binding signal is 3720 fluorescence intensity (a.u.). The result for “ATATTCCACCAAGCAAAAGCCACATCATGCTGTGCTGTGCCGGAGTCACCTAGTGCAG” reads 6050 fluorescence intensity (a.u.); that for “TCCTTCTTCTTCTCCTTCCTCACTGCAACACTCTTCGGGGCGGAGTCACCTAGTGCAG”, 38900 fluorescence intensity (a.u.); that for “TTGGCCACCTCCACCTCACTCGCATGAAGGCTAAGTGAGCCGGAGTCACCTAGTGCAG”, 4160 fluorescence intensity (a.u.). The value for “ATACTTGGACTATTCTCTTTCGGAAACTTGACTAGTTACACGGAGTCACCTAGTGCAG” was 43200 fluorescence intensity (a.u.). The result for “TGATACGATGACGTTTGGGTGGTTGGATATATATCATGATCGGAGTCACCTAGTGCAG” reads 5350 fluorescence intensity (a.u.); that for “TGTGGTTGGTGTCGATTTGGAATGGGGTGAAATGGACTGGCGGAGTCACCTAGTGCAG”, 3260 fluorescence intensity (a.u.); that for “CGGTGGCGGGAACATGTGGGCGGTGGCAGGAGTGCAGGTGCGGAGTCACCTAGTGCAG”, 3810 fluorescence intensity (a.u.). For “ACGACGACGACGTCGACGTGTGAACCAGTCAACTGCCACGCGGAGTCACCTAGTGCAG”, the binding signal is 8590 fluorescence intensity (a.u.). The result for “TTTAGTAGTTTGAAAAGCATACGCGCGGAAACCGAGCAAGCGGAGTCACCTAGTGCAG” reads 3190 fluorescence intensity (a.u.); that for “CATAACAACCACTAAAACATTATGAATATTTTGTACATACCGGAGTCACCTAGTGCAG”, 22800 fluorescence intensity (a.u.).

Consider “GCCATCCAACTATTTTCATGGATCAACATCATAGTAGTATCGGAGTCACCTAGTGCAG”, for which the binding signal is 3140 fluorescence intensity (a.u.).
